# Inconclusive results are not listed. Values without a mark were called inactive. The call rests on the fitted dose curve; in most records, active means well fitted inhibition curve with a large enough effect; inconclusive means small, poorly fitted or top-dose-only effect; inactive means no such curve, though single readings can be large or run the other way.
# Assay: Primary qHTS for small molecule stabilizers of the endoplasmic reticulum resident proteome: Secreted ER Calcium Modulated Protein (SERCaMP) assay (AID 1508630)
# Details: SH-SY5Y GLuc-SERCaMP (Gaussia luciferase released on ER calcium loss) secretion, thapsigargin, luminescence; series mostly up to 38.4 µM; activity change, negative = inhibition: at the top concentration
# Method in brief: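 GLuc-SERCaMP-expressing SH-SY5Y cells, pretreated 16 h with compound, are challenged with thapsigargin to empty ER calcium stores; after 4 h, coelenterazine is added directly to the medium and luminescence is imaged.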
# On the % scale 0 is the no-effect control and ±100 the full control effect.
row,SMILES,"activity change, negative = inhibition [%]"
1,COc1cc(C)c(Sc2cnc(NC(=O)c3ccc(CNC(C)C(C)(C)C)cc3)s2)cc1C(=O)N1CCN(C(C)=O)CC1 (centres undefined),115
2,C[C@@H]1[C@H](C)CC[C@]2(C(=O)O)CC[C@]3(C)C(=CC[C@@H]4[C@@]5(C)C[C@@H](O)[C@H](O)[C@@](C)(CO)[C@H]5CC[C@]43C)[C@@H]12,-4.73
3,C=CCNC1=C2C[C@@H](C)C[C@H](OC)[C@@H](O)[C@@H](C)C=C(C)[C@H](OC(N)=O)[C@@H](OC)C=CC=C(C)C(=O)NC(=CC1=O)C2=O,221
4,Cc1nc(NC(=O)N2CCC[C@@H]2C(N)=O)sc1-c1ccnc(C(C)(C)C(F)(F)F)c1,157
5,CC(C)(O)Cn1c(NC(=O)c2ccc(-c3cn[nH]c3)s2)nc2cc(CN3CCOCC3)ccc21,222
6,OCc1ccccc1O[C@@H]1O[C@H](CO)[C@H](O)[C@H](O)[C@H]1O,-24.3
7,O=C(O)C[C@H](O)C[C@H](O)C=Cc1c(C2CC2)nc2ccccc2c1-c1ccc(F)cc1,17.4
8,O=c1[nH]c(=O)n([C@H]2C[C@@H](O)[C@@H](CO)O2)cc1F,69.1
9,COC1=C2C[C@@H](C)C[C@H](OC)[C@@H](O)[C@@H](C)C=C(C)[C@H](OC(N)=O)[C@@H](OC)C=CC=C(C)C(=O)NC(=CC1=O)C2=O,-43.1
10,C[C@@]12C(=O)OC(=O)[C@@]1(C)C1CCC2O1,70.1
11,COC(=O)[C@@H]1[C@H]2C[C@@H]3c4[nH]c5ccccc5c4CCN3C[C@@H]2CC[C@@H]1O,16.5
12,COc1ccc(CCC(=O)c2c(O)cc(O[C@@H]3O[C@H](CO)[C@@H](O)[C@H](O)[C@@H]3O[C@@H]3O[C@@H](C)[C@H](O)[C@@H](O)[C@@H]3O)cc2O)cc1O,0
13,CCNC(=O)c1cc2c(-c3cc(OCCN4CCCC4)c(Cl)cc3Cl)nc(N)nc2s1,119
14,Oc1ccc([C@@H]2Oc3ccc(O)cc3[C@@H]3CCC[C@@H]32)cc1,181
15,C[C@]12CC[C@@H]3c4ccc(O)cc4CC[C@H]3[C@H]1CC[C@H]2O,63.3
16,COC(=O)[C@@H]1CC2=CC(=O)CC[C@]2(C)[C@@]23O[C@@H]2C[C@@]2(C)[C@H](CC[C@@]24CCC(=O)O4)[C@@H]13,0.826
17,CC(=O)O[C@]1(C(C)=O)CC[C@H]2[C@@H]3C=C(C)C4=CC(=O)CC[C@]4(C)[C@@H]3CC[C@@]21C,238
18,CCOc1cc2ncc(C#N)c(Nc3ccc(OCc4ccccn4)c(Cl)c3)c2cc1NC(=O)C=CCN(C)C,0
19,O=C1NC(=O)[C@@H](c2cn3c4c(cccc24)CCC3)[C@H]1c1c[nH]c2ccccc12,0
20,CCCCCN=C(N)NN=Cc1c[nH]c2ccc(OC)cc12,206
21,CC1(C)CC(O)CC(C)(C)N1[O],-1.52
22,COc1cccc2c1C(=O)c1c(O)c3c(c(O)c1C2=O)C[C@@](O)(C(C)=O)C[C@H]3O[C@H]1C[C@H](N)[C@H](O)[C@H](C)O1,280
23,Cc1onc(-c2ccccc2)c1C(=O)N[C@@H]1C(=O)N2[C@@H](C(=O)O)C(C)(C)S[C@@H]12,75
24,C[C@@H](Oc1ccc2[nH]nc(C=Cc3cnn(CCO)c3)c2c1)c1c(Cl)cncc1Cl,306

# From PubChem BioAssay (NCATS)
